Inconclusive results are not listed. Active and inactive are the calls of the source. Unless noted, the call rests on the fitted dose curve; in most records, active means well fitted curve in the direction sought with a large enough effect in the repeat runs; inconclusive means weak or mixed curves; inactive means no such curve, though single readings can be large; an effect the other way counts as inactive or inconclusive.
Key:
[1] = molecular target: Progesterone receptor (Homo sapiens) (UniProt P06401); assay: qHTS assay to identify small molecule agonists of the progesterone receptor (PR) signaling pathway (AID 1346784; calls by dose curve; further: nearly all actives have a fitted effect of over 30% in size)
Sequence of Progesterone receptor (Homo sapiens) (P06401 whole entry, looked up): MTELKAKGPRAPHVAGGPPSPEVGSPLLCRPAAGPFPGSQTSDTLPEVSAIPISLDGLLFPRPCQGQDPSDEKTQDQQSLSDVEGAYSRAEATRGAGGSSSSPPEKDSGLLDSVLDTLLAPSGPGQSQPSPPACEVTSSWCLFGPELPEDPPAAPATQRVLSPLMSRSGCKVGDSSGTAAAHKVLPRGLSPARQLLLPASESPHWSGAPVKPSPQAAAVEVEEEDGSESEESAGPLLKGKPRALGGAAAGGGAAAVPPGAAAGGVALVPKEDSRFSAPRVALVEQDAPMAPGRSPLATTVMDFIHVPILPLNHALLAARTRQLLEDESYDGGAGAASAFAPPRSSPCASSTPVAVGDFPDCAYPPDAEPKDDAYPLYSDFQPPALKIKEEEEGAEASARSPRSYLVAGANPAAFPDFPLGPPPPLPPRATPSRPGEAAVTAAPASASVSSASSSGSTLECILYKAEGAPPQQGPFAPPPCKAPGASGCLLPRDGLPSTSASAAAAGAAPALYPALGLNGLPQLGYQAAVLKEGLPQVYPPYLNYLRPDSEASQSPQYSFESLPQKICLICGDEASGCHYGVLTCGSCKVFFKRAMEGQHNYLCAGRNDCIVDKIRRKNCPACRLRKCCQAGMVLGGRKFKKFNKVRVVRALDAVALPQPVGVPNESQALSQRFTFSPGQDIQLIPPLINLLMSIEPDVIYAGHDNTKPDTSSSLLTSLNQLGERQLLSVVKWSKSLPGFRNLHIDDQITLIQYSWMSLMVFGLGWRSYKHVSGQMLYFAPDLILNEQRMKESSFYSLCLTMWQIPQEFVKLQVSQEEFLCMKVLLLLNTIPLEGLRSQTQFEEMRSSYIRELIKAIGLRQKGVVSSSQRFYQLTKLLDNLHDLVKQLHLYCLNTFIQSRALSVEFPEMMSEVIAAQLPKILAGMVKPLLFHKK
Summary of the method: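 HEK 293T PR-UAS-bla reporter cells, 2% charcoal-stripped FBS; 6 hr settle at 37C/5% CO2, compound (DMSO) 16 hr, LiveBLAzer B/G FRET substrate 2 hr RT, fluorescence intensity read.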

[2] = qHTS assay to identify small molecule antagonists of the progesterone receptor (PR) signaling pathway - cell viability counter screen (AID 1346798); further: series mostly up to about 92 µM; nearly all actives have a fitted effect of over 50% in size
Summary of the method: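 Luminescence readout (CellTiter-Glo, 30 min, RT) of viability in PR-UAS-bla HEK293T cells exposed to compound and R5020 agonist for 16 hr at 37C, 5% CO2; run in the same wells as the beta-lactamase reporter read.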

[3] = qHTS assay to identify small molecule agonists of the progesterone receptor (PR) signaling pathway - cell viability counter screen (AID 1346799; calls by dose curve; further: nearly all actives have a fitted effect of over 45% in size; further: potency means the concentration at half of the fitted maximal effect)
Summary of the method: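 HEK293T PR-UAS-bla, 3,000 cells/well, 2% charcoal-stripped FBS; 6 h settle, compound 16 h at 37C/5% CO2; LiveBLAzer 2 h RT, then CellTiter-Glo 30 min RT, luminescence read.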

[4] = qHTS assay to identify small molecule antagonists of the TGF-beta/Smad signaling pathway - cell viability counter screen (AID 1346824); further: nearly all actives have a fitted effect of over 50% in size
Summary of the method: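 Cytotoxicity counter-screen run in the same wells as the beta-lactamase Smad reporter read: CellTiter-Glo luminescence after 30 min at room temperature. HEK 293T SBE-bla cells had 5 hr compound exposure at 37 C with TGF-beta1 (0.25 ng/mL stock).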

[5] = molecular target: Thyrotropin-releasing hormone receptor (Homo sapiens) (UniProt P34981); assay: qHTS assay to identify small molecule antagonists of the thyrotropin-releasing hormone receptor (TRHR) signaling pathway (AID 1346877; active means well fitted inhibition curve with a large enough effect in the repeat runs, not every such curve was filed as active; further: series mostly up to about 51 µM)
Sequence of Thyrotropin-releasing hormone receptor (Homo sapiens) (P34981 whole entry, looked up): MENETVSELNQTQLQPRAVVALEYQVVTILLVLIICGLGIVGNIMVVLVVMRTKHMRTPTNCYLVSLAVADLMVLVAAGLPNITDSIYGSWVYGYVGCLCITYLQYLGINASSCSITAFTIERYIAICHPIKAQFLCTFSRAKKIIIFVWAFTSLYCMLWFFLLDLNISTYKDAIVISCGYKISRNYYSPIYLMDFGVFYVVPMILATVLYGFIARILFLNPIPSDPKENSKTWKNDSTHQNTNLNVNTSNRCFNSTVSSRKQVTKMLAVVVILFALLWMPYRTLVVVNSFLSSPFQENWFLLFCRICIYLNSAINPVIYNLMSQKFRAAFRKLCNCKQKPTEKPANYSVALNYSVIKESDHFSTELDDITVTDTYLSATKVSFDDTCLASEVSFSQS
Summary of the method: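 TRHR-expressing HEK293 cells loaded with calcium dye for 2 h at 37 C; compounds pre-incubated 5 min at room temperature before TRH challenge at 1 nM final. Intracellular calcium fluorescence read kinetically for 3 min; 15 concentrations in triplicate.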

[6] = molecular target: Thyrotropin-releasing hormone receptor (Homo sapiens) (UniProt P34981); assay: qHTS assay to identify small molecule agonists of the thyrotropin-releasing hormone receptor (TRHR) signaling pathway (AID 1346891; calls by dose curve; further: series mostly up to about 58 µM)
Summary of the method: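 HEK293/TRHR cells, 1500 per well, 18 h 37 °C; Ca dye 2 h 37 °C; pin-tool compound addition (agonist mode); kinetic fluorescence 3 min, 1 s reads; 15 concentrations, triplicate.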

[7] = Human pregnane X receptor (PXR) small molecule agonists, qHTS cell viability counter screen (AID 1346977); further: nearly all actives have a fitted effect of over 50% in size
Summary of the method: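 Fluorescence read-out (CellTiter-Fluor) of viability in PXR-Luc HepG2 cells, multiplexed with the luciferase agonist read. Compounds in DMSO added after 5hr plating; 24hr total exposure at 37C, 5% CO2.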

[8] = Caspase-3/7 induction in HepG2 cells by small molecules, qHTS assay (AID 1346978); further: nearly all actives have a fitted effect of over 15% in size
Summary of the method: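 Caspase-3/7 induction was measured by Caspase-Glo 3/7 luminescence (30 min, room temperature) after a 17 hr compound exposure of wild-type HepG2 cells seeded at 2,000 per well and pre-incubated 5 hr.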

[9] = Caspase-3/7 induction in CHO-K1 cells by small molecules, qHTS cell viability counter screen (AID 1346979); further: nearly all actives have a fitted effect of over 35% in size; further: potency means the concentration at half of the fitted maximal effect
Summary of the method: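 CHO-K1 wt, 1,500 cells/well; 5hr pre-incubation 37C/5% CO2; compound pin transfer (DMSO); 16hr exposure; CellTiter-Fluor added, 1hr, fluorescence read.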

[10] = Caspase-3/7 induction in CHO-K1 cells by small molecules, qHTS assay (AID 1346980); further: nearly all actives have a fitted effect of over 15% in size
Summary of the method: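 Luminescent Caspase-Glo 3/7 read (30min, room temperature) quantified apoptosis induction. Cells were wild-type CHO-K1, treated with compound for 17hr at 37 C and 5% CO2.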

[11] = Caspase-3/7 induction in HepG2 cells by small molecules, qHTS cell viability counter screen (AID 1346981); further: series mostly up to about 92 µM; nearly all actives have a fitted effect of over 30% in size
Summary of the method: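 Wild-type HepG2 cells, 2,000/well, settled 5 hr at 37 C, 5% CO2 before compound addition. Viability read by CellTiter-Fluor fluorescence, reagent added after 16 hr compound exposure, then 1 hr at 37C, in the same wells as the caspase read.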

[12] = molecular target: Nuclear receptor subfamily 1 group I member 2 (Homo sapiens) (UniProt O75469); assay: Human pregnane X receptor (PXR) small molecule agonists, qHTS assay (AID 1346982); further: nearly all actives have a fitted effect of over 35% in size; further: potency means the concentration at half of the fitted maximal effect
Sequence of Nuclear receptor subfamily 1 group I member 2 (Homo sapiens) (O75469 whole entry, looked up): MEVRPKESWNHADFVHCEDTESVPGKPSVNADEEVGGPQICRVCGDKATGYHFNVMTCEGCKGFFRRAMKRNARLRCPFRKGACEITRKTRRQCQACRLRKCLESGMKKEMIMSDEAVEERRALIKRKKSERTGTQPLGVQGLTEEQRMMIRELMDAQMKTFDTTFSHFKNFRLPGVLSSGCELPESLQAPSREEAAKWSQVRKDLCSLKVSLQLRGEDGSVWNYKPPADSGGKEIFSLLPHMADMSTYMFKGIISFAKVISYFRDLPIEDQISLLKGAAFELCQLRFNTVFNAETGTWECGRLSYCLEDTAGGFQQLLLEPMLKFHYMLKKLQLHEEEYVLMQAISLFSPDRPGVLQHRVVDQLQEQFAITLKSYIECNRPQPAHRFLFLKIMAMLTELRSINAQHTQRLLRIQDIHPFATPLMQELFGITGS
Summary of the method: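 PXR-Luc HepG2 reporter cells (CYP3A4-driven luciferase) in 5% charcoal-stripped FBS medium, plated 5 h before compound addition, then treated 24 h at 37C. Luciferase read by ONE-Glo luminescence after 30 min at room temperature.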

[13] = molecular target: Nuclear receptor subfamily 1 group I member 2 (Rattus norvegicus) (UniProt Q9R1A7); assay: Rat pregnane X receptor (rPXR) activation by small molecules, qHTS assay (AID 1346983); details: rPXR luciferase reporter cells, One-Glo luminescence, 24 h; max activation: stronger effect = higher value; further: nearly all actives have a fitted effect of over 20% in size; further: potency means the concentration at half of the fitted maximal effect
Sequence of Nuclear receptor subfamily 1 group I member 2 (Rattus norvegicus) (Q9R1A7 whole entry, looked up): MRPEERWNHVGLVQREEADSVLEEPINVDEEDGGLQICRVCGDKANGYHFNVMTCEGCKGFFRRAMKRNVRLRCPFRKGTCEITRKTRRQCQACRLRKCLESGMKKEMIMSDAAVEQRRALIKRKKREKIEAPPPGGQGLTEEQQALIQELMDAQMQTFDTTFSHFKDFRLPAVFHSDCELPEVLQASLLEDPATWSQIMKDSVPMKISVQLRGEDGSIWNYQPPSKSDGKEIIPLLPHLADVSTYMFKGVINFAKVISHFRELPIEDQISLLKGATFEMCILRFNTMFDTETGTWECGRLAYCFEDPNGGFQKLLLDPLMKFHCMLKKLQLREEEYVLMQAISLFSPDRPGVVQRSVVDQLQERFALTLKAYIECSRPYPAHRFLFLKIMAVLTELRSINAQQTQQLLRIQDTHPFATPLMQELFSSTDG
Summary of the method: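 Luminescent readout (One-Glo luciferase, 30 min room temperature) followed 24 hr compound treatment at 37 C of rPXR cells plated 2,000 per well and preincubated 5hr; qHTS format with compounds delivered in DMSO.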

[14] = molecular target: Nuclear receptor subfamily 1 group I member 2 (Homo sapiens) (UniProt O75469); assay: CYP3A4 induction through human pregnane X receptor (PXR) by small molecules, qHTS assay (AID 1346984); further: nearly all actives have a fitted effect of over 40% in size
Summary of the method: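 DPX-2 HepG2 cells carrying a PXR response element and CYP3A4-promoter luciferase construct, treated with compounds 24 hr at 37C. Then P450-Glo CYP3A4 Luciferin-IPA substrate (3uM final) for 3 hr at 37C, One-Glo added, luminescence read.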

[15] = molecular target: Nuclear receptor subfamily 1 group I member 2 (Homo sapiens) (UniProt O75469); assay: Human pregnane X receptor (PXR) activation by small molecules, qHTS assay (AID 1346985); further: nearly all actives have a fitted effect of over 40% in size; further: potency means the concentration at half of the fitted maximal effect
Summary of the method: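 DPX-2 cells (HepG2 co-transfected with a PXR response element and a CYP3A4-promoter luciferase construct) were seeded at 2,000 per well, rested 5 hr at 37C, then exposed to DMSO-dissolved compounds for 24 hr. Activation was read as luciferase luminescence.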

[16] = molecular target: Cytochrome P450 2D6 (Homo sapiens) (UniProt P10635); assay: Cytochrome P450 Family 2 Subfamily D Member 6 (CYP2D6) small molecule antagonists: luciferase reporter qHTS assay (AID 1671196); further: nearly all actives have a fitted effect of over 50% in size; further: potency means the concentration at half of the fitted maximal effect; on activity change, negative = inhibition: series mostly up to about 120 µM
Sequence of Cytochrome P450 2D6 (Homo sapiens) (P10635 whole entry, looked up): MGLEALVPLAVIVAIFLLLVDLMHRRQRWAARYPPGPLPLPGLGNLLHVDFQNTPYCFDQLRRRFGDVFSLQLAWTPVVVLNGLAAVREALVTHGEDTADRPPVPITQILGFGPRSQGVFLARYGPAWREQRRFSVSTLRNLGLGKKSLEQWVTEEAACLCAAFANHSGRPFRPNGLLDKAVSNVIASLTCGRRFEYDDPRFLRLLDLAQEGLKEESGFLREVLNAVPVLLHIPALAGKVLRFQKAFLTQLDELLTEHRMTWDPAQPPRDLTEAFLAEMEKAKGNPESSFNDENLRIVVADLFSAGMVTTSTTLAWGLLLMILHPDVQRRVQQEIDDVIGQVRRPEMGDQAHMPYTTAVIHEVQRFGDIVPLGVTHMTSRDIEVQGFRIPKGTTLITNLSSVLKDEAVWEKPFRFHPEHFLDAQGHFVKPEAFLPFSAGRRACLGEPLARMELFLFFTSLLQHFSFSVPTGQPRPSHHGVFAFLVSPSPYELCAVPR
Summary of the method: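 Cell-free P450-Glo system: CYP2D6 with proluciferin substrate was pre-incubated with compound for 10 min, then reacted with NADPH regeneration for 1 h at room temperature. Luciferin product was detected after 20 min, and data were reported as relative luminescence units.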

[17] = qHTS assay to identify small molecule agonists of the TGF-beta/Smad signaling pathway - cell viability counter screen (AID 1346829); further: top concentration of the series differs between compounds; nearly all actives have a fitted effect of over 45% in size
Summary of the method: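 In parallel with the Smad reporter read, viability of HEK 293T cells stably carrying SBE-bla is quantified by ATP luminescence following 5 hr compound treatment.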

[18] = qHTS assay to identify small molecule agonists of the TGF-beta/Smad signaling pathway (AID 1346859; active means well fitted activation curve with a large enough effect in the signal ratio in the repeat runs, not every such curve was filed as active; the % refers to the signal ratio; further: series mostly up to about 77 µM)
Summary of the method: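 Read-out: fluorescence at 460 and 530 nm (405 nm excitation) after a 2 hr room-temperature incubation with beta-lactamase FRET substrate. SBE-bla HEK 293T cells had been treated with test compounds for 5 hr at 37 C.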

[19] = molecular target: Progesterone receptor (Homo sapiens) (UniProt P06401); assay: qHTS assay to identify small molecule antagonists of the progesterone receptor (PR) signaling pathway (AID 1346795; active means well fitted inhibition curve with a large enough effect in the signal ratio in the repeat runs, not every such curve was filed as active; the % refers to the signal ratio)
Summary of the method: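 Beta-lactamase reporter, HEK293T PR-UAS-bla line; 2% charcoal-stripped FBS; 6 hr pre-incubation, 37C/5% CO2. Compound + R5020 1 nM final, 16 hr. LiveBLAzer B/G FRET substrate, 2 hr RT; fluorescence intensity read.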
On the % scale 0 is the no-effect control and ±100 the full control effect.

Cc1c(-c2ccccc2)oc2c(C(=O)OCCN3CCCCC3)cccc2c1=O
inactive: Potency [1] | Potency [2] | Potency [3] | outcome [4] | outcome [5] | Potency [6] | Potency [7] | Potency [8] | Potency [9] | outcome [10] | Potency [11] | Potency [12] | max activation [13] -3.87% | Potency [14] | Potency [15]
active: Potency [16] 5.49 µM

CCN(CC)CC1CCCCN1CC(=O)N1c2ccccc2C(=O)Nc2cccnc21 (configuration not stated)
inactive: Potency [1] | Potency [2] | Potency [3] | outcome [4] | outcome [17] | outcome [18] | outcome [5] | Potency [6] | Potency [7] | Potency [8] | Potency [9] | outcome [10] | Potency [11] | Potency [12] | max activation [13] -0.899% | Potency [14] | Potency [15] | Potency [16]

CN(C)Cc1ccccc1
inactive: Potency [1] | Potency [3] | outcome [4] | outcome [17] | outcome [18] | outcome [5] | Potency [6] | Potency [7] | Potency [8] | outcome [10] | Potency [11] | Potency [12]
active: Potency [16] 18 µM

CCc1cc2cc(OC)c(OC)cc2c(Cc2ccccc2)n1
active: Potency [12] 13.3 µM
inactive: Potency [1] | Potency [2] | outcome [4] | outcome [17] | outcome [18] | Potency [7] | Potency [8] | outcome [10]

Cc1cc2c(s1)Nc1ccccc1N=C2N1CCN(C)CC1
inactive: Potency [1] | Potency [19] | Potency [2] | Potency [3] | outcome [4] | outcome [17] | outcome [18] | outcome [5] | Potency [6] | Potency [8] | outcome [10] | Potency [12] | max activation [13] -3.7% | Potency [14] | Potency [15] | Potency [16]
active: Potency [9] 7.5 µM

CO[C@@]1(NC(=O)CSCC#N)C(=O)N2C(C(=O)O)=C(CSc3nnnn3C)CS[C@@H]21
inactive: Potency [1] | Potency [19] | Potency [2] | Potency [3] | outcome [4] | outcome [18] | outcome [5] | Potency [6] | Potency [7] | Potency [8] | Potency [9] | outcome [10] | Potency [11] | Potency [12] | max activation [13] -3.26% | Potency [14] | Potency [15] | Potency [16]

O=C1Nc2ccc([N+](=O)[O-])cc2C1=O
active: Potency [16] 7.09 µM
inactive: Potency [1] | Potency [19] | Potency [2] | Potency [3] | outcome [4] | outcome [17] | outcome [18] | outcome [5] | Potency [6] | Potency [8] | outcome [10] | Potency [12]

CN(C)C(=O)NC1(c2ccccc2)CCN(CCC[C@]2(c3ccc(Cl)c(Cl)c3)CCCN(C(=O)c3ccccc3)C2)CC1
inactive: activation [1] -5.56% [at 19 µM] | activity change, negative = inhibition [19] -8.48% [at 18.9 µM] | activity change, negative = cytotoxicity [3] 3.74% [at 19 µM] | viability change, negative = cytotoxic [4] 0% [at 15.8 µM] | activity change, negative = cytotoxicity [17] 2.25% [at 15.8 µM] | caspase activation [8] 1.95% [at 19 µM] | caspase-3/7 activation [10] -0.059% [at 19 µM] | activation [12] -0.297% [at 19 µM]
active: Potency [16] 3.79 µM

C=CC(C)(O)CC/C=C(\C)CCC=C(C)C (configuration not stated)
inactive: Potency [1] | Potency [2] | Potency [3] | outcome [4] | outcome [17] | outcome [18] | outcome [5] | Potency [6] | Potency [8] | outcome [10] | Potency [11] | Potency [12] | max activation [13] 3.74% | Potency [14] | Potency [15]

O=c1[nH]cnc2c1ncn2[C@@H]1O[C@H](CO)[C@@H](O)[C@H]1O
inactive: Potency [1] | Potency [2] | Potency [3] | outcome [4] | outcome [17] | outcome [18] | outcome [5] | Potency [6] | Potency [7] | Potency [8] | outcome [10] | Potency [11] | Potency [12] | max activation [13] -2.07% | Potency [14] | Potency [15] | Potency [16]
active: Potency [9] 1.06 µM

COc1ccc2nc(NC(=O)Nc3ccccc3)sc2c1
inactive: Potency [1] | Potency [2] | Potency [3] | outcome [4] | outcome [17] | outcome [18] | outcome [5] | Potency [6] | Potency [7] | Potency [8] | outcome [10] | Potency [16]
active: Potency [12] 1.88 µM | Potency [13] 0.199 µM

CCCCCCCCc1ccc(S(=O)(=O)O)cc1
active: Potency [3] 19.2 µM
inactive: Potency [1] | Potency [19] | Potency [2] | outcome [4] | outcome [18] | outcome [5] | Potency [6] | Potency [7] | Potency [8] | Potency [9] | outcome [10] | Potency [11] | Potency [12] | Potency [16]

CC1(C)C(=O)N(Cl)C(=O)N1Br
inactive: Potency [19] | Potency [2] | Potency [3] | outcome [4] | outcome [17] | outcome [18] | outcome [5] | Potency [6] | Potency [8] | Potency [9] | outcome [10] | Potency [11] | Potency [12] | Potency [16]

CCC(=O)O[C@]1(C(=O)SCF)[C@H](C)C[C@H]2[C@@H]3C[C@H](F)C4=CC(=O)C=C[C@]4(C)[C@@]3(F)[C@@H](O)C[C@@]21C
active: Potency [12] 0.473 µM | Potency [13] 1.58 µM | Potency [15] 0.447 µM
inactive: Potency [19] | Potency [2] | Potency [3] | outcome [4] | outcome [17] | outcome [18] | outcome [5] | Potency [6] | Potency [7] | Potency [8] | Potency [9] | outcome [10] | Potency [11] | Potency [14] | Potency [16]
